Hit rate of the full screen: of about 96,000 compounds, about 20,000 (21%) were called active.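 How the source made its calls: active means CYP2C19 inhibition above a set limit at 5 µM in the primary screen (cut at about 50% in these data); inactive means the rest.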 These entries were drawn from the full list.
Biological target: Cytochrome P450 2C19 (Homo sapiens) (UniProt P33261)
Test: blockers of cytochrome P450 2C19 activity – biochemical, luminescence, ADME assay, primary screen (AID 778);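 further: plate controls were negative control wells for no effect and 2.5 mM tranylcypromine positive control for full effect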
Settings: CYP2C19 Supersomes, luciferin-H EGE luminescence, 30 min; at 5 µM; stronger effect = higher value

Chain of Cytochrome P450 2C19 (Homo sapiens) (P33261 whole entry, looked up): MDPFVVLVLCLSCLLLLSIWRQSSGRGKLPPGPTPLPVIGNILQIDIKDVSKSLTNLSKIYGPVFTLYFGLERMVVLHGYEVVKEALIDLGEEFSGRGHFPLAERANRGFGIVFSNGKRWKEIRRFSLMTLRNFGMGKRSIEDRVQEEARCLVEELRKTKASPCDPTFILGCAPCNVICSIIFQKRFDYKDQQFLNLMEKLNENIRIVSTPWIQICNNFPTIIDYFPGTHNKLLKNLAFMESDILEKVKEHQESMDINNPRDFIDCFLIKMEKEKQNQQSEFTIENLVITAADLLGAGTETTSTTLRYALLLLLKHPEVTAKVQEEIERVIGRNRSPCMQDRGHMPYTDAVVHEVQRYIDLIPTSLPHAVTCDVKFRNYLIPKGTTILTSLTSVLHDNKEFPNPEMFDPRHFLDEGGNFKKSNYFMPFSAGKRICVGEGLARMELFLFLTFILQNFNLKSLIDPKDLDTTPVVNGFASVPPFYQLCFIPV

| Structure (SMILES) | inhibition |
| --- | --- |
| CSc1ccc(S(=O)(=O)NC2CCCCC2)cc1 | 88.8% (active) |
| Cc1nc2nc(C)c(CCC(=O)N3CCN(c4ccccc4)CC3)c(C)n2n1 | 7.2% (inactive) |
| CC1=C(C(=O)OCc2ccccc2)C(c2ccco2)n2ncnc2N1 (stereo not given) | 90.2% (active) |
| Cc1ccc(CNC(=O)c2ccccc2CCc2ccccc2)cc1 | 13.9% (inactive) |
| CNC(=O)/C(=C\C=C\c1ccccc1)NC(=O)c1ccc([N+](=O)[O-])cc1 | 23.9% (inactive) |
| N#C/C(=C(\O)CCl)c1nnc2n1CCCCC2 | 3.5% (inactive) |
| Cc1ccc(S(=O)(=O)Nc2nc3ccccc3nc2N2CCc3ccccc3C2)cc1 | 40.6% (inactive) |
| Cc1nn(C)c(C)c1S(=O)(=O)N1CCc2ccccc21 | 43.3% (inactive) |
| CCOC(=O)C1=C(CN2CCc3ccccc32)NC(=O)NC1c1ccc(Cl)cc1 (stereo not given) | 26.5% (inactive) |
| COc1cccc(NC(=O)Cc2ccc(C)cc2)c1 | 57.1% (active) |
| CCOC(=O)c1[nH]c2c(c1C)C(=O)CC(c1ccc(N(C)C)cc1)C2 (stereo not given) | 6.7% (inactive) |
| c1cncc(-c2nnc3n2C2(CCCCC2)Cc2ccccc2-3)c1 | 3% (inactive) |
| O=C(NCc1cn2ccsc2n1)Nc1ccc(Cl)cc1 | 29.8% (inactive) |
| O=C1c2ccccc2S(=O)(=O)N1CC(O)Cn1c2ccccc2c2ccccc21 (stereo not given) | 73.4% (active) |
| COc1ccccc1CNS(=O)(=O)c1ccc(C)cc1 | 92.5% (active) |
| O=C(CCCN1C(=O)CCC1=O)Nc1ccc(Cl)c(C(F)(F)F)c1 | 11.2% (inactive) |
| CCN(CC)c1ccc(NC(=O)c2ccc(Cl)nc2)cc1 | 7.7% (inactive) |
| CCN1C(=O)/C(=C\N2CCN(c3ccccc3)CC2)SC1=S | 17.4% (inactive) |
| O=C(O)C1CC=C(Cl)CC1C(=O)NCc1ccccc1 (stereo not given) | 2.3% (inactive) |
| Cc1noc(C)c1C(=O)OCC(=O)/C=C1\N(C)c2ccccc2C1(C)C | 60.2% (active) |

| Structure (SMILES) | inhibition |
| --- | --- |
| COc1ccc(CNc2ccc3c(c2)CCC3)cc1OC | 49.8% (inactive) |
| CSCCC(Nc1nc2ccccc2s1)C(=O)O (stereo not given) | 12.6% (inactive) |
| O=C(c1ccccc1)C(Cn1cncn1)C(Sc1ccccc1)c1ccccc1 (stereo not given) | 99.3% (active) |
| COc1cc(/C=N/NC(=O)Nc2ccccc2)ccc1OCCOc1ccccc1C | 4.8% (inactive) |
| CC1(C)CC(=O)C(C=NCCC2=CCCCC2)=C(O)C1 | 9.5% (inactive) |
| CCOC(=O)CSc1nnc(CNC(=O)c2cccs2)n1-c1ccccc1 | -5.7% (inactive) |
| O=C1c2cccnc2C(Nc2ccc(S(=O)(=O)N3CCCCCC3)cc2)N1Cc1ccccc1 (stereo not given) | 40.6% (inactive) |
| COCCNC(=O)COc1ccc(C)c(C)c1 | -3.5% (inactive) |
| O=C(NCc1ccco1)c1nc2ncccn2n1 | -0.7% (inactive) |
| COc1ccc(C(CC(=O)O)NC(=O)Cc2ccccc2)cc1 (stereo not given) | -9.7% (inactive) |
| Cc1nn(-c2ccccc2)c2sc(C(=O)N(Cc3ccco3)C(C)C(=O)NC(C)(C)C)cc12 (stereo not given) | 33.9% (inactive) |
| C=C(C)Cn1c(SCC(=O)NCc2ccco2)nc2sc3c(c2c1=O)CCC3 | 7.7% (inactive) |
| c1ccc(-c2oc3ncnc(N4CCOCC4)c3c2-c2ccccc2)cc1 | 9.2% (inactive) |
| CCCCOc1ccc(Cl)cc1CSc1nncn1N | 86.7% (active) |
| O=C(NCc1ccc(Cl)cc1)c1cc(=O)nc2sc(-c3ccccc3)nn12 | 4.6% (inactive) |
| O=C(Nc1cccc(OCC(=O)N2CCOCC2)c1)C1CCCCC1 | -9.5% (inactive) |
| CCC(C)(C)n1nnnc1C(c1cccs1)N1CCN(c2nc3ccccc3s2)CC1 (stereo not given) | 49.9% (inactive) |
| Cc1ccc(N2C(=O)C(Cc3ccccc3)NC2=S)cc1 (stereo not given) | 39.4% (inactive) |
| COc1ccc(Br)cc1S(=O)(=O)N1CCN=C1C | 40.3% (inactive) |
| COc1cccc(-c2nc(S(=O)(=O)c3ccccc3)c(N3CCOCC3)o2)c1 | 27.7% (inactive) |

| Structure (SMILES) | inhibition |
| --- | --- |
| C=CCOC(=O)C1=C(C)NC(SCC(=O)OCC)=C(C#N)C1c1ccc(C)cc1 (stereo not given) | 33.7% (inactive) |
| O=S(=O)(c1ccc(Br)cc1)n1ccc2ccccc21 | 66.4% (active) |
| CN(C)c1nc(N)nc(CSc2nnnn2-c2cccc3ccccc23)n1 | 24.3% (inactive) |
| Cc1cccc(NC(=O)CSc2nnc(-c3ccco3)o2)c1 | -7.9% (inactive) |
| Cc1cccc(S(=O)(=O)CC(=O)Nc2nc(-c3ccccc3)cs2)c1 | 35.4% (inactive) |
| CCC1=[N+]([O-])C(C)(/C(C)=N\O)N(O)C1(C)C (stereo not given) | 23.5% (inactive) |
| CCOC(=O)N1CCN(C(=O)COc2ccc(Cl)cc2C)CC1 | 14.4% (inactive) |
| CCCC(C(=O)N1CCOCC1)N1C(=O)C2C3C=CC(C3)C2C1=O (stereo not given) | -3.8% (inactive) |
| CC(C)N(C(=O)COC(=O)c1ccccc1C(=O)N1CCN(c2ccc(F)cc2)CC1)C(C)C | 44.2% (inactive) |
| CCN(CC)C(=O)CC1(c2ccccc2OC)CCOC(C(C)C)C1 (stereo not given) | 73.3% (active) |
| CC(C)C(c1nnnn1Cc1ccccc1)N1CCC(C(N)=O)CC1 (stereo not given) | 10% (inactive) |
| CNC(=O)CSc1nnnn1-c1ccc(C)cc1C | 49.1% (inactive) |
| Cc1cc(C)cc(OCc2nnc(SCC(=O)OC3CCCCC3)o2)c1 | 4.2% (inactive) |
| OCCNc1nc2ccccc2[nH]1 | -4.7% (inactive) |
| COCC(C)N=CC1=C(O)CC(C)(C)CC1=O (stereo not given) | 0.7% (inactive) |
| CC1=NN(C(=O)c2ccccc2Br)C(O)(c2cccnc2)C1 (stereo not given) | 16.7% (inactive) |
| Cc1no[n+]([O-])c1COc1ccccc1/C=C1\NC(=S)NC1=O | 20.6% (inactive) |
| O=C(C1CCN(S(=O)(=O)Cc2ccccc2)CC1)N1CCCc2ccccc21 | 61.9% (active) |
| O=C1OC(NC(=O)c2ccccc2)C(N2CCOCC2)=C1Cl (stereo not given) | 52.8% (active) |
| COc1cc(/C=C(\C#N)c2nc3c(s2)CC(C)CC3)ccc1O (stereo not given) | 2.4% (inactive) |

Source: PubChem BioAssay AID778 (Sanford-Burnham Center for Chemical Genomics, 2007)
